# Measurements published in PubChem BioAssay.
# Results filed as inconclusive are left out. Active and inactive are the calls of the source. Unless noted, how the calls were made is not given here.
# Key:
# [1] = rapamycin-like changes in RPL19A-GFP expression – cell-based, S. cerevisiae, multiplex flow cytometry, primary screen (AID 1862; in the data active means percent of DMSO control GFP below about 86%;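 further: lower values mimic rapamycin by blocking the RPL19A rise seen in DMSO cells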); conditions: S. cerevisiae RPL19A-GFP strain, flow cytometry fluorescence, 3 h; at 10 µM; stronger effect = lower value
# [2] = TOR pathway GLN3 branch reporter MEP2-GFP changes – S. cerevisiae, multiplex flow cytometry, primary screen (AID 1867;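 active means GFP response, as percent of the DMSO control, above the screen-wide mean plus 3 SD, about 139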;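 further: median GFP channel fluorescence of barcode-gated MEP2-GFP cells measured by flow cytometry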); conditions: S. cerevisiae MEP2-GFP strain, 3 h, at 10 µM, stronger effect = higher value
# [3] = TOR pathway RTG branch CIT2 reporter changes – S. cerevisiae, GFP fusion, multiplex flow cytometry, primary screen (AID 1870;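 active means percent response above a set limit, the screen-wide mean plus 3 SD, cut at about 130% in these data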;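 further: barcoded CIT2-GFP strain pooled with four other GFP strains with rapamycin as positive control; median GFP fluorescence per well over plate mean of DMSO wells so 100% = DMSO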); conditions: S. cerevisiae CIT2-GFP expression, 3 h, at 10 µM, stronger effect = higher value
# [4] = TOR pathway LAP4-GFP level changes – S. cerevisiae, multiplex flow cytometry, primary screen (AID 1873;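 active means GFP signal, as percent of the solvent control, above the screen mean plus 3 SD, about 149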); conditions: S. cerevisiae LAP4-GFP expression, 3 h, at 10 µM, stronger effect = higher value
# [5] = yeast AGP1-GFP level changes, GLN3 branch – cell-based, multiplex flow cytometry, S. cerevisiae, primary screen (AID 1887;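 active means GFP signal above the screen-wide mean plus 3 SD, that is over about 124.5% of the solvent control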;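 further: AGP1-GFP fusion strain of S. cerevisiae within a five-strain barcoded multiplex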); conditions: 3 h, at 10 µM, stronger effect = higher value
# [6] = reduced mouse 2C T cell binding to pMHC/ICAM-1 vesicles – MLPCN validation set, flow cytometry, LFA-1/ICAM-1 modulator project, pilot screen (AID 2523;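 active means response below a set limit, under 55% cells CD8-positive and vesicle-bound, and CD8 cells' 90th-percentile brightness under 279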;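 on vesicle binding response: mean PE anti-B7-1 fluorescence of CD8+ cells relative to row control; 100% = QL9-loaded vesicles with DMSO vehicle in the same plate row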); conditions: 2C mouse CD8+ T cells, at 7 µM, stronger effect = lower value; double positive events: measured here: CD8+/vesicle+ event percentage
# [7] = biological target: Integrin beta-1 (Homo sapiens) + Integrin alpha-4 (Homo sapiens) (UniProt P13612+P05556); assay: alpha4beta1 integrin LIBS antibody binding reduction – U937 cells, HUTS-21 mAb, flow cytometry, validation set, VLA-4 allosteric modulator project, pilot screen (AID 2674;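 active means inhibition above 50%, about 3 SD of the validation set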;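 further: antibody binding induced by the VLA-4 ligand LDV present at three times its Kd; 0% = LDV ligand with antibody and no compound and 100% = antibody without LDV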); conditions: HUTS-21 LIBS mAb binding, at 6.7 µM, stronger effect = higher value
# Integrin beta-1 (Homo sapiens) + Integrin alpha-4 (Homo sapiens), sequence (P05556 whole entry, looked up): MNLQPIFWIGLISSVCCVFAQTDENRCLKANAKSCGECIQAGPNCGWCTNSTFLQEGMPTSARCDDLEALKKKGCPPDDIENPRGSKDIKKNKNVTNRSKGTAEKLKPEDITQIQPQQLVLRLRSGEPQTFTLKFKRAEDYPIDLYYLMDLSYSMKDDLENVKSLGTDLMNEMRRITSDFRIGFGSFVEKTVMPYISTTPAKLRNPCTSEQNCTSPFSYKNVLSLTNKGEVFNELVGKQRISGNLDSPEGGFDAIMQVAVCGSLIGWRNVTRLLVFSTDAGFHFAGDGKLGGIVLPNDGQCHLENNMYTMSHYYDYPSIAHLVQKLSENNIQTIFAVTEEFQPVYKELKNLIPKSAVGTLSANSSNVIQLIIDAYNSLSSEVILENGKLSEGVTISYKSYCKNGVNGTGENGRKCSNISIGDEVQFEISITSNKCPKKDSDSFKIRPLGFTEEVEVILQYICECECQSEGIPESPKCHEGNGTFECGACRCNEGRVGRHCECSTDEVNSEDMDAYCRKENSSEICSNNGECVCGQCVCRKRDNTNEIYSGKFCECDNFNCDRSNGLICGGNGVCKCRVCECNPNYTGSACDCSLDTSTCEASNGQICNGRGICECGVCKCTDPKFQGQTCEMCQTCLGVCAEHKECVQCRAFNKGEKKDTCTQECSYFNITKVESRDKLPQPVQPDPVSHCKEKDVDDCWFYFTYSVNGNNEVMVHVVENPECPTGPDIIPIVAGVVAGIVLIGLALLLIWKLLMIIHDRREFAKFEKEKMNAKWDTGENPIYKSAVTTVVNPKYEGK
# Integrin beta-1 (Homo sapiens) + Integrin alpha-4 (Homo sapiens), sequence (P13612 whole entry, looked up): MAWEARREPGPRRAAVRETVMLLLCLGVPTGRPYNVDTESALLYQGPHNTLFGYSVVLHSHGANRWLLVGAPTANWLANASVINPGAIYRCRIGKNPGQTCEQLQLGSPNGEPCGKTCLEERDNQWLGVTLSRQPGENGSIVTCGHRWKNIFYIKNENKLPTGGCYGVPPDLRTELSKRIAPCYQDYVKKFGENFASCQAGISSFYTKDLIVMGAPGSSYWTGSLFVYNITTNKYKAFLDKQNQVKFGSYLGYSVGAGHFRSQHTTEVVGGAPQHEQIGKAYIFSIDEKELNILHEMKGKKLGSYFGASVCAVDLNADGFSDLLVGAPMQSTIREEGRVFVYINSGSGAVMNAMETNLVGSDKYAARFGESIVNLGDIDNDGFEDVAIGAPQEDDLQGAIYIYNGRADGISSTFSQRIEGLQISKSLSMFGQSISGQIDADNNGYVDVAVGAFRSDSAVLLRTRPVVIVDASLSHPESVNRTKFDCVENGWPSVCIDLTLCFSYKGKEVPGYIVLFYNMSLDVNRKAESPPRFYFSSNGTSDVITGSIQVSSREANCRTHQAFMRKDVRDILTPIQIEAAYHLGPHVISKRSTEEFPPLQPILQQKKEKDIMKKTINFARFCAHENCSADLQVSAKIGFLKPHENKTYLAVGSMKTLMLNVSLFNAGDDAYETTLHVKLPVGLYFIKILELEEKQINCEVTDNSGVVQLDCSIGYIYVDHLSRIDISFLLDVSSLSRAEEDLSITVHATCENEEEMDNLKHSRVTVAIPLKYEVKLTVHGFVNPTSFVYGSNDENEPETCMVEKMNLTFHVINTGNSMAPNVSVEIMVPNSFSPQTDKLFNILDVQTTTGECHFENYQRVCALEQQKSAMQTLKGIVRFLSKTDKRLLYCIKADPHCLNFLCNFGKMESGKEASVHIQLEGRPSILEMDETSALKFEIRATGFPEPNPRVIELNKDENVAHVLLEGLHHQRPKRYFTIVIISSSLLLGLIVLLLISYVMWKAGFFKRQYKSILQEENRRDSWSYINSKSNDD
# [8] = calorie-restriction mimetic ROS inhibitors, yeast – validation compound set, pilot screen (AID 2706;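 active means superoxide response below 65% of plate, a cut near 3 SD across the whole screen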;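 further: yeast exposed to compound for one week at 30 degrees C before staining; 100% = mean of all compound wells on the same plate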); conditions: S. cerevisiae aging, superoxide DHE fluorescence; at 10 µM; stronger effect = lower value
# [9] = biological target: Beta-adrenergic receptor kinase 1 (Homo sapiens) (UniProt P25098); assay: GRK2 binders displacing RNA aptamer, biochemical, validation, human GRK2, bead flow cytometry (AID 488806;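 active means aptamer binding inhibition above 30%, about 3 SD of noise from non-fluorescent compounds; inactive means inhibition at or below 30%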); conditions: bead-bound GRK2, FAM-aptamer displacement, at 10 µM, stronger effect = higher value
# Beta-adrenergic receptor kinase 1 (Homo sapiens), sequence (P25098 whole entry, looked up): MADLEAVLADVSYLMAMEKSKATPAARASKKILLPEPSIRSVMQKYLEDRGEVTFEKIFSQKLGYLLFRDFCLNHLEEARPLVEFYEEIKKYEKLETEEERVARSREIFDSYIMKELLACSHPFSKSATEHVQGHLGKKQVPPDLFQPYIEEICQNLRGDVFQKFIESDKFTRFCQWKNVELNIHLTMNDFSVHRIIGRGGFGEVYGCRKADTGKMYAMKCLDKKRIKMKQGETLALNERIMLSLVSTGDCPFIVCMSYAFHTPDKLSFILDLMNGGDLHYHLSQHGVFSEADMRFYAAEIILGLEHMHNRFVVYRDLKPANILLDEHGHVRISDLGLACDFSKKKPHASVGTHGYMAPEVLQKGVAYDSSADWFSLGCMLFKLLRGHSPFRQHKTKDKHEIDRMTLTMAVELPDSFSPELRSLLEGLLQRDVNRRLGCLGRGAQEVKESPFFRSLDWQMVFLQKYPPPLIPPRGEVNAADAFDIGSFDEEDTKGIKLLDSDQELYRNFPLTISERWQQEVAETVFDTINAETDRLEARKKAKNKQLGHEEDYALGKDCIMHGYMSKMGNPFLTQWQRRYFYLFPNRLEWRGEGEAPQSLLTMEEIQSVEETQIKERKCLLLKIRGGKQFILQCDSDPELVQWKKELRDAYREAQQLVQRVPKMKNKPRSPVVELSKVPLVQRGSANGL
# [10] = biological target: Beta-2 adrenergic receptor (Homo sapiens) (UniProt P07550); assay: agonist-induced loss of surface beta2AR – cell-based, FAP fluorogen, flow cytometry, validation set, pilot screen (AID 504459;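 active means percent response above 42, roughly 3 SD of non-fluorescent test compounds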;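 further: agonist-driven loss of surface beta2AR via internalization measured by FAP dye flow cytometry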); conditions: Am2.2-beta2AR cells, at 10 µM, stronger effect = higher value
# [11] = biological target: AP-2 complex subunit beta (Homo sapiens) (UniProt P63010); assay: beta-arrestin/AP2 interaction blockers – biochemical, validation set, GST-AP2 beads, flow cytometry, pilot screen (AID 504541;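 active means inhibition above 54%, about 3 SD of non-fluorescent compounds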;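 further: AP2 carries R879A mutation and is captured from E. coli lysate; bead-bound FITC arrestin peptide fluorescence measuring arrestin peptide binding to AP2; 0% = DMSO wells and 100% = excess unlabeled arrestin peptide control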); conditions: FITC arrestin peptide, at 10 µM, stronger effect = higher value
# AP-2 complex subunit beta (Homo sapiens), sequence (P63010 whole entry, looked up, one chain of several): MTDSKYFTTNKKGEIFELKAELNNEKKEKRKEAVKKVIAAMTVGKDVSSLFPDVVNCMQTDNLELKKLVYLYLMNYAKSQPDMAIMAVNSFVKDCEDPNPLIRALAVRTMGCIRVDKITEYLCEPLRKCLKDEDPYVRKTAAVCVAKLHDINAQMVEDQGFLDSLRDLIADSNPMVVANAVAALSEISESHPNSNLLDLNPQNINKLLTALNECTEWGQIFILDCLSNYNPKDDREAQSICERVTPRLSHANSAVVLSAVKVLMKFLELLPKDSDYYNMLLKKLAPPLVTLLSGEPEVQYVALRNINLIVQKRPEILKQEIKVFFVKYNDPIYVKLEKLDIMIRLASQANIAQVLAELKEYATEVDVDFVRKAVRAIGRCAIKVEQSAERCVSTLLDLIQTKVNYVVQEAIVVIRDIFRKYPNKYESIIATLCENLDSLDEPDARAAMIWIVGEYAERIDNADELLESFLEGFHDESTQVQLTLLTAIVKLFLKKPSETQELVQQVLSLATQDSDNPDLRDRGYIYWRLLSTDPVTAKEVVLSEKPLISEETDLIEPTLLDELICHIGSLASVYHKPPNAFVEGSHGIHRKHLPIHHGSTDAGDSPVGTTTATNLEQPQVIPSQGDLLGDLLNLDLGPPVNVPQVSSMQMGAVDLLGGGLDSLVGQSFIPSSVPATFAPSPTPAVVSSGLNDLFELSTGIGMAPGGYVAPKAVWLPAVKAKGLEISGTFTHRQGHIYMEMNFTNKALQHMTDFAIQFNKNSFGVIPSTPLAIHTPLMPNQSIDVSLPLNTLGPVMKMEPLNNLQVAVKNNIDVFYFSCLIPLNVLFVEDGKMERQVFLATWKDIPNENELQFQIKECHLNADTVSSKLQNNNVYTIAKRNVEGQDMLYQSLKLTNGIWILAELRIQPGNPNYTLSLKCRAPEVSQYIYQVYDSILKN
# [12] = cytosolic pH regulators acting via V-ATPase – S. cerevisiae, pHLuorin, HTS validation (AID 504600; in the data active means response above about 15%;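 further: plate controls were DMSO for no effect and reference compound for full effect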); conditions: V-ATPase proton transport, at 10 µM, stronger effect = higher value
# [13] = test system: anti-desmoglein-3 scFv antibody binding to human DSG3; assay: blockers of pathogenic pemphigus antibody–desmoglein-3 binding – biochemical, validation compound set, bead-based, flow cytometry, pilot screen (AID 588368;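 active means binding below the plate cutoff, the plate median minus 3 SD, with a reading above zero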;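 further: signal is the median channel fluorescence of bead-bound GFP antibody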); conditions: Protein G beads, DSG3-Fc, scFv-GFP binding, at 10 µM, stronger effect = lower value
# [14] = test system: Botulinum neurotoxin type F light chain protease (Clostridium botulinum); assay: Clostridium botulinum type F light chain protease inhibitors, microsphere substrate cleavage, validation (AID 588459); conditions: multiplex microsphere protease substrate cleavage assay, flow cytometry; at 10 µM; stronger effect = higher value
# [15] = biological target: Botulinum neurotoxin type A (Clostridium botulinum) (UniProt P0DPI0); assay: BoNT/A light chain protease inhibitors, biochemical, multiplex microsphere flow cytometry, validation set (AID 588460); conditions: at 10 µM, stronger effect = higher value
# Botulinum neurotoxin type A (Clostridium botulinum), sequence (P0DPI0 whole entry, looked up): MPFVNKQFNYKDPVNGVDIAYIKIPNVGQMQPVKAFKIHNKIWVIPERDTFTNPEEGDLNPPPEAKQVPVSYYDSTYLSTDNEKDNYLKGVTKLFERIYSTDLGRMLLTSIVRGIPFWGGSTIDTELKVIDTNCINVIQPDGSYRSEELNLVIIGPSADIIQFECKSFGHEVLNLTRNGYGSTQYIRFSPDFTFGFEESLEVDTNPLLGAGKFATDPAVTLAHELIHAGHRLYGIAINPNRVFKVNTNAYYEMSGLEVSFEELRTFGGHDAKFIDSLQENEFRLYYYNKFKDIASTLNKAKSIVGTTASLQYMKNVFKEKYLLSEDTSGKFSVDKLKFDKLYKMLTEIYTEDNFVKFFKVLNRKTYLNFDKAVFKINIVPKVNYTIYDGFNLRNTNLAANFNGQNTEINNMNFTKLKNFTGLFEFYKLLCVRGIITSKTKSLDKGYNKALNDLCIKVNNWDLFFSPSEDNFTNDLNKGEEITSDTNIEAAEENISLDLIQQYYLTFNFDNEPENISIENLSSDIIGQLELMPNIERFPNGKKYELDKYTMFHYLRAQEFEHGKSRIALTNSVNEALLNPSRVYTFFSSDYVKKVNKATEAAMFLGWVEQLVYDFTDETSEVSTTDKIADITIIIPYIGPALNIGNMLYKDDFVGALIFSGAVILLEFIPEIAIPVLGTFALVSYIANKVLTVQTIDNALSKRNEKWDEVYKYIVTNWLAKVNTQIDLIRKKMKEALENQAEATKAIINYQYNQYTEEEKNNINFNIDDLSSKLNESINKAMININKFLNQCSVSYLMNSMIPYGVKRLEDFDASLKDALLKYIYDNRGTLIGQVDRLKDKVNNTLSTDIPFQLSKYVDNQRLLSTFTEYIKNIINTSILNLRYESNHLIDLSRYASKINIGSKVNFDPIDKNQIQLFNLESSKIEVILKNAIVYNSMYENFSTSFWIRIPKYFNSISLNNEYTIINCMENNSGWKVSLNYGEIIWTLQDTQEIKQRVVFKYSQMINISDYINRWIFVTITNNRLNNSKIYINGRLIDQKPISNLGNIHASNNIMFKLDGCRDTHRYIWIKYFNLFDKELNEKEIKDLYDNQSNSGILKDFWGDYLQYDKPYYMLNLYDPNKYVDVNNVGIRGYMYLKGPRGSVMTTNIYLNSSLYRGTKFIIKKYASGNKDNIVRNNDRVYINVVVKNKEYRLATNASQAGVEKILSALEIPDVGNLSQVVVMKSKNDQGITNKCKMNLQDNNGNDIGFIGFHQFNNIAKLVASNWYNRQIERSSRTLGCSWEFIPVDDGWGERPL
# [16] = biological target: Lethal factor (Bacillus anthracis) (UniProt P15917); assay: Bacillus anthracis lethal factor inhibition, microsphere flow cytometry protease assay, validation at 10 µM (AID 588461); conditions: multiplex microsphere protease cleavage assay, stronger effect = higher value
# [17] = Nile Red efflux blockade in pump-expressing yeast – validation compound set, multiplex, phenotypic, pilot screen (AID 588506;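 active means efflux inhibition above 0.42, the validation set average plus 4 SD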;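 further: Nile Red retained in cells so higher fluorescence means more efflux inhibition; 0 = negative control wells and 1 = enniatin B 25 µM full block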); conditions: S. cerevisiae pump-expressing triplex, Nile Red efflux flow cytometry; at 10 µM; stronger effect = higher value
# [18] = biological target: ATP-binding cassette sub-family B member 6 (Homo sapiens) (UniProt Q9NP58); assay: blockers of ABCB6-driven porphyrin uptake – K562-ABCB6 cells, flow cytometry, validation set, pilot screen (AID 588550;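 active means inhibition above the screen-wide mean plus 3 SD, about 51%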;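 further: 0% = DMSO wells and 100% = benzethonium chloride 70 µM positive control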); conditions: K562-ABCB6 porphyrin accumulation, 1 h, at 10 µM, stronger effect = higher value
# [19] = AML differentiation inducers, ER-HoxA9 marrow cells – cell-based, GFP/MAC1 double positive, flow cytometry, validation set, primary screen (AID 588685;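 active means differentiation response of at least 50%, scaled between solvent and reference control, from cells with both markers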;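 further: compound exposure lasts four days before antibody staining and flow analysis; 0% = DMSO wells and 100% = 5 µM fulvestrant positive control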); conditions: stronger effect = higher value
SMILES,percent of DMSO control GFP [1],GFP response vs DMSO [2],percent response of DMSO control [3],GFP response vs DMSO [4],"GFP response, % of DMSO [5]",double positive events [6] [%],vesicle binding response [6],inhibition [7],superoxide response (% of plate) [8],aptamer binding inhibition [9],response [10],inhibition [11],response [12],binding (% of control) [13],inhibition [14],inhibition [15],inhibition [16],efflux inhibition (fraction of control) [17],inhibition [18],differentiation response [19]
COP(=S)(OC)SCN1C(=O)c2ccccc2C1=O,90.6% (inactive),92.7% (inactive),97% (inactive),144% (inactive),107% (inactive),63.5,194% (inactive),0.59% (inactive),97.7% (inactive),-4% (inactive),-10.4% (inactive),-11.6% (inactive),6.49% (inactive),96.4% (inactive),-1.7% (inactive),-0.5% (inactive),-2.9% (inactive),-0.09 (inactive),-1% (inactive),3.88% (inactive)
CN1C2CCC1CC(OC(=O)c1ccc(Cl)cc1)C2 (stereo not given),99.9% (inactive),98.5% (inactive),98.6% (inactive),119% (inactive),108% (inactive),62.2,228% (inactive),11.9% (inactive),99.6% (inactive),-1% (inactive),-2.49% (inactive),-3.16% (inactive),2.46% (inactive),99.5% (inactive),0% (inactive),-1.9% (inactive),-2.9% (inactive),-0.03 (inactive),4% (inactive),-13.6% (inactive)
CN1C(=O)N(C)C(=O)C2(Cc3ccccc3N3CCOCC32)C1=O (stereo not given),101% (inactive),103% (inactive),102% (inactive),93.7% (inactive),99.9% (inactive),64.2,3430% (inactive),8.28% (inactive),109% (inactive),0% (inactive),4.14% (inactive),-5.91% (inactive),0.7% (inactive),102% (inactive),5% (inactive),0.6% (inactive),1.1% (inactive),0.62 (active),5% (inactive),0% (inactive)
c1ccc2c(c1)[nH]c1cnccc12,102% (inactive),97.2% (inactive),104% (inactive),88.1% (inactive),95.9% (inactive),62.8,961% (inactive),-18.1% (inactive),99.7% (inactive),0% (inactive),-10.7% (inactive),-7.59% (inactive),-0.12% (inactive),96.1% (inactive),5.3% (inactive),2.5% (inactive),-4.7% (inactive),0.14 (inactive),0% (inactive),2.2% (inactive)
C[C@@]1(CO)[C@H](O)CC[C@@]2(C)[C@H]1CC[C@H]1C[C@@H]3C[C@@]12CC[C@]3(O)CO,105% (inactive),106% (inactive),102% (inactive),103% (inactive),99.3% (inactive),62.9,225% (inactive),17.7% (inactive),102% (inactive),0% (inactive),0.18% (inactive),54.5% (active),3.03% (inactive),100% (inactive),4.1% (inactive),1% (inactive),-0.5% (inactive),-0.04 (inactive),6% (inactive),-1.65% (inactive)
CC12CN3CC(C)(CN(C1)C3c1cccs1)C2O (stereo not given),105% (inactive),98.3% (inactive),109% (inactive),83.5% (inactive),104% (inactive),67,976% (inactive),4.73% (inactive),106% (inactive),2% (inactive),-7.61% (inactive),1.53% (inactive),1.19% (inactive),98% (inactive),-2.4% (inactive),-1.2% (inactive),7.5% (inactive),-0.07 (inactive),0% (inactive),0.24% (inactive)
CC12CN3CC(C)(CN(C1)C3c1cccs1)C2=O (stereo not given),101% (inactive),99.3% (inactive),109% (inactive),97.3% (inactive),107% (inactive),63,181% (inactive),-9.79% (inactive),102% (inactive),4% (inactive),-0.2% (inactive),-2.92% (inactive),-1.09% (inactive),99.3% (inactive),-2.3% (inactive),-0.1% (inactive),-4.2% (inactive),0.05 (inactive),6% (inactive),-7.57% (inactive)
COc1cc2c3cc1Oc1cc(ccc1O)C[C@@H]1c4c(cc(OC)c(O)c4Oc4ccc(cc4)C[C@H]3N(C)CC2)CCN1C,88.2% (inactive),125% (inactive),107% (inactive),81.4% (inactive),90.5% (inactive),56.5,214% (inactive),7.43% (inactive),92.4% (inactive),2% (inactive),17.5% (inactive),19.2% (inactive),1.91% (inactive),105% (inactive),-3.1% (inactive),-3% (inactive),-7.1% (inactive),0.05 (inactive),10% (inactive),-3.28% (inactive)
